The values that follow come from PubChem BioAssay (Tox21).

A short description of assay [1]: Nuclear factor erythroid 2-related factor 2/antioxidant responsive element (Nrf2/ARE) small molecule agonists: luciferase reporter gene qHTS assay in human keratinocytes (AID 1919969). Note: nearly all actives have a fitted effect of over 35% in size. Note: potency is the fitted concentration of half-maximal effect. For orientation: In a reporter assay the amount or activity of a reporter protein is the signal.
Assay [2] has as its target Gonadotropin-releasing hormone receptor (Homo sapiens) (UniProt P30968). The assay is described as follows: Human gonadotropin-releasing hormone receptor (GnRHR) small molecule agonists, calcium flux assay in GnRHR-HEK293 cells (AID 1920063). Note: nearly all actives have a fitted effect of over 35% in size. In a few lines: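 We seeded human GnRHR-expressing HEK293 cells for 18 hours, loaded them with calcium dye for an hour at 37 C, added test compounds, and recorded fluorescence intensity kinetically for three minutes.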

Assay [3] has as its target KiSS-1 receptor (Homo sapiens) (UniProt Q969F8). Put plainly: Human kisspeptin (KISS1R) small molecule agonists, calcium flux assay in KISS1R-HEK293 cells (AID 1920064; active = well fitted activation curve with a large enough effect in the repeat runs). The procedure, abridged:
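Kinetic calcium assay, 1 s sampling over 3 min at Ex/Em 480/540, in HEK293 cells engineered with human KISS1R; compounds delivered in DMSO after 1 h dye loading.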
In general terms: Calcium assays in cells follow changes in intracellular calcium, usually with a dye or a luminescent sensor.

The nature of assay [4]: G protein-coupled receptor (GPCR) small molecule agonists, calcium flux assay: HEK293 wild type cell line counter screen (AID 1920065). The procedure, abridged:
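Calcium-sensitive dye, loaded 1 h at 37 C into cells cultured 18 h, reports compound-evoked calcium release as fluorescence (Ex/Em 480/540), measured over 3 min. Agonist mode; 15-point titrations, triplicate.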

A short description of assay [5]: p53 small molecule agonists, cell-based qHTS assay with human liver microsomes (AID 1963577). The procedure, abridged:
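Compounds act here after metabolic activation: human liver microsomes and NADPH, both at 0.5 mg/mL final, were co-added to p53RE-bla cells. Incubation ran 16 h at 37 C, followed by LiveBLAzer detection.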

Assay [6] is described as follows: p53 small molecule agonists, cell-based qHTS assay with rat liver microsomes (AID 1963578). The procedure, abridged: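 Read-out is beta-lactamase reporter fluorescence (LiveBLAzer, 2 h, room temperature, dark) in p53RE-bla cells treated 16 h at 37 C with compound, rat liver microsomes and NADPH, both 0.5 mg/mL final.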
Assay [7] can be described thus: p53 small molecule agonists, cell-based qHTS assay with human liver microsomes: qHTS cell viability counter screen (AID 1963579). Note: nearly all actives have a fitted effect of over 45% in size. In a few lines: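 Cells carrying the p53 response-element beta-lactamase reporter are treated for 16 h at 37 C with test compounds in the presence of human liver microsomes and NADPH (both 0.5 mg/mL final); ATP-based CellTiter-Glo luminescence then reports viability.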

Assay [8] can be described thus: p53 small molecule agonists, cell-based qHTS assay with rat liver microsomes: qHTS cell viability counter screen (AID 1963580). Note: nearly all actives have a fitted effect of over 45% in size. In a few lines: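 p53RE-bla HCT-116 cells (4,000/well) rested 5 h at 37 C, then given Tox21 compounds in DMSO with rat liver microsomes (0.5 mg/mL final) plus NADPH (0.5 mg/mL final) for 16 h at 37 C. Viability read by CellTiter-Glo luminescence after 30 min at room temperature.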

Assay [9] in a line: p53 small molecule agonists, cell-based qHTS assay: qHTS cell viability counter screen (AID 1963581). Note: nearly all actives have a fitted effect of over 45% in size. In a few lines:
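Following 5 h attachment, HCT-116 p53RE-bla cells took up compound for 16 h at 37 C; the reporter was read with B/G FRET substrate (2 h RT), and viability then via CellTiter-Glo ATP luminescence.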
A general note: qHTS replaces the single test concentration by a dilution series.

A short description of assay [10]: p53 small molecule agonists, cell-based qHTS assay (AID 1963582; active = well fitted activation curve with a large enough effect in the signal ratio in the repeat runs, not every such curve was filed as active; the % refers to the signal ratio). The procedure, abridged: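 In this cell-based concentration-response screen, a p53 response element drives beta-lactamase; cells received DMSO-borne compounds after 5 h culture and were incubated a further 16 h before FRET substrate development.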
Assay [11] concerns the target 5-hydroxytryptamine receptor 2A (Homo sapiens) (UniProt P28223). The assay is described as follows: 5-hydroxytryptamine receptor 2A (HTR2A) small molecule agonists, cell-based qHTS assay (AID 1963587). Note: nearly all actives have a fitted effect of over 30% in size. In a few lines:
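HTR2A-CHO cells, plated 18 h at 37 C/5% CO2, dye-loaded 1 h at 37 C; compounds in DMSO added by pin tool (agonist mode). Intracellular calcium flux read as kinetic fluorescence on FDSS over 2 min at 1 s intervals.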

In assay [12] the target is Muscarinic acetylcholine receptor M1 (Homo sapiens) (UniProt P11229). The assay is described as follows: Cholinergic receptor muscarinic 1 (CHRM1) small molecule antagonists, cell-based qHTS assay (AID 1963588). Note: nearly all actives have a fitted effect of over 40% in size. In a few lines: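 CHRM1-CHO calcium-flux assay, antagonist mode. Cells were seeded 18 h, dye-loaded 1 h at 37 C and given compound for 5 min at RT, then acetylcholine was added at 50nM. FDSS fluorescence was read 3 min; 15 concentrations, three runs.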
Muscarinic acetylcholine receptor M1 (Homo sapiens), sequence (P11229 whole entry, looked up): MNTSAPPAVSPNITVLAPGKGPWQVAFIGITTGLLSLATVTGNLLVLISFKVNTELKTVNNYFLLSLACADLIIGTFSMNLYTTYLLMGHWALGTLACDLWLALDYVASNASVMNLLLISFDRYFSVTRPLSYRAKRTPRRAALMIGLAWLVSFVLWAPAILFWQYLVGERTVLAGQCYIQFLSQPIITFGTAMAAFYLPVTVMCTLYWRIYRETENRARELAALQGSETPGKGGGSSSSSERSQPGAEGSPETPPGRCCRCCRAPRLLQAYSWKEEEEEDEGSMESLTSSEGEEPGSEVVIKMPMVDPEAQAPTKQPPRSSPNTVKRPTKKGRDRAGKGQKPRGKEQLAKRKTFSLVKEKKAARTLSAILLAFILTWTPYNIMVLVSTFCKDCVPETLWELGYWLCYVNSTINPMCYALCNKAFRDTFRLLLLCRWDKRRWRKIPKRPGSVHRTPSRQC

Assay [13] shares this target. The assay is described as follows: Cholinergic receptor muscarinic 1 (CHRM1) small molecule agonists, cell-based qHTS assay (AID 1963589). Note: nearly all actives have a fitted effect of over 35% in size. The procedure, abridged:
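Measures agonist-induced intracellular calcium rise. Stable human CHRM1 CHO line, 1 h dye load at 37 C, compounds from DMSO, kinetic fluorescence read.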

Assay [14] is described as follows: cAMP Responsive Elements (CRE) small molecule agonists, cell-based qHTS assay (AID 1963590). The procedure, abridged:
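A CRE-responsive beta-lactamase reporter in HEK 293T cells was used. Treatment ran 3 h at 37 C; detection used LiveBLAzer B/G FRET substrate for 2 h at room temperature.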

The nature of assay [15]: cAMP Responsive Elements (CRE) small molecule antagonists, cell-based qHTS assay (AID 1963591; active = well fitted inhibition curve with a large enough effect in the signal ratio in the repeat runs, not every such curve was filed as active; the % refers to the signal ratio). The procedure, abridged:
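HEK293T cells carrying a CRE-driven beta-lactamase reporter receive compound and NKH477 (0.25 uM final) for 3 h. Fluorescence from LiveBLAzer B/G FRET substrate is read after 2 h at room temperature.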

The target in assay [16] is Beta-2 adrenergic receptor (Homo sapiens) (UniProt P07550). The assay is described as follows: Adrenergic beta2 receptor (ADRB2) small molecule antagonists, cell-based qHTS assay (AID 1963592). Note: series mostly up to about 92 µM; nearly all actives have a fitted effect of over 50% in size. The procedure, abridged:
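Cells (CHO, stable ADRB2 overexpression) incubated 18-20hr at 37C; compounds added from DMSO; agonist mix (1nM isoproterenol, 100uM IBMX, 25uM Ro-20-1724) added; 0.5hr RT; d2-cAMP and anti-cAMP-cryptate added; 1hr RT; 665/615 nm read.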

Assay [17] concerns the target D(2) dopamine receptor (Homo sapiens) (UniProt P14416). The assay is described as follows: Dopamine D2 receptor (DRD2) small molecule agonists, cell-based qHTS assay (AID 1963594). Note: nearly all actives have a fitted effect of over 35% in size. The procedure, abridged:
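HEK293 cells stably expressing DRD2 were cultured 24 h at 37 C, then given Ro20-1724 (0.1 mM final) and compounds for 10 min at room temperature. NKH477 (200nM) was then added for 30 min. cAMP was read by HTRF.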

Assay [18] shares this target. The assay is described as follows: Dopamine D2 receptor (DRD2) small molecule antagonists, cell-based qHTS assay (AID 1963595; active = well fitted inhibition curve with a large enough effect in the signal ratio in the repeat runs, with a control signal flat; the % refers to the signal ratio). The procedure, abridged: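 In this cell-based antagonist screen, compounds act for 10 min at room temperature before a 30 min challenge with 12 nM quinpirole and 200 nM NKH477. cAMP is quantified by HTRF competition in DRD2-HEK293 cells containing 0.1 mM Ro20-1724.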

The target of assay [19] is 5-hydroxytryptamine receptor 2A (Homo sapiens) (UniProt P28223). The assay is described as follows: 5-hydroxytryptamine receptor 2A (HTR2A) small molecule antagonists, cell-based qHTS assay (AID 1963586). Note: nearly all actives have a fitted effect of over 45% in size. The procedure, abridged:
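Antagonist-mode intracellular calcium assay: DOI (4 nM) added after 5 min compound pre-incubation at room temperature to dye-loaded HTR2A-CHO cells. Fluorescence followed for 3 min, sampled every second.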

The target of assay [20] is Beta-2 adrenergic receptor (Homo sapiens) (UniProt P07550). The assay is described as follows: Adrenergic beta2 receptor (ADRB2) small molecule agonists, cell-based qHTS assay (AID 1963593).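 Note: CHO cells stably overexpressing human ADRB2.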 The procedure, abridged: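 CHO cells stably over-expressing ADRB2 were plated overnight at 37C, then dosed with compounds plus a stimulation mix containing 100uM IBMX and 25uM Ro-20-1724 for 0.5hr at room temperature. cAMP was measured by HTRF competition, 1hr.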
Beta-2 adrenergic receptor (Homo sapiens), sequence (P07550 whole entry, looked up): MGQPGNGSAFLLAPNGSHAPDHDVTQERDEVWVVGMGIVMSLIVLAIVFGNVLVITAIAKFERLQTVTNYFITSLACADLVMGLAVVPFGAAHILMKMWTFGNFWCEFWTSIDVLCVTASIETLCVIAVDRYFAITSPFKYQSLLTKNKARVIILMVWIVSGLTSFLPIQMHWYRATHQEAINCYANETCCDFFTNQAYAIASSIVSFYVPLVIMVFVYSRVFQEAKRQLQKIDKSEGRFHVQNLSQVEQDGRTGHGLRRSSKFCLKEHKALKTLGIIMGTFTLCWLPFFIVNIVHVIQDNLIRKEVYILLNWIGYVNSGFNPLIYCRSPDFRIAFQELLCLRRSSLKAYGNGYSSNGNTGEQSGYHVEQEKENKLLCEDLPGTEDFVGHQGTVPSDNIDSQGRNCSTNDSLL

A number with no mark means an inactive call. Inconclusive results are not listed. Calls of active or inactive are those of the source. Unless noted, calls come from the whole dose curve.

D(2) dopamine receptor (Homo sapiens), sequence (P14416 whole entry, looked up): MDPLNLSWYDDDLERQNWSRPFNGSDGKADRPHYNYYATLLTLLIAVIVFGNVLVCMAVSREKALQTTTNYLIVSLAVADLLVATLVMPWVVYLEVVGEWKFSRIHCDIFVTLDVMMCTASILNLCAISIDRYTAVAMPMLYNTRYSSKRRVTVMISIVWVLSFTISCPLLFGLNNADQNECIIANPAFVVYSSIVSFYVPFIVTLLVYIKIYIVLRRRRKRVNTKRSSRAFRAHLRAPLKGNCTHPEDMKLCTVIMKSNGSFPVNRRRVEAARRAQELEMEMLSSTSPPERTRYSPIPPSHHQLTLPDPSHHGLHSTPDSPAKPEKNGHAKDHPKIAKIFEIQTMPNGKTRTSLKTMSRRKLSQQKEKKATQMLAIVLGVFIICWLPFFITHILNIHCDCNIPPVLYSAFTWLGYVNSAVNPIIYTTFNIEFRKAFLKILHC
5-hydroxytryptamine receptor 2A (Homo sapiens), sequence (P28223 whole entry, looked up): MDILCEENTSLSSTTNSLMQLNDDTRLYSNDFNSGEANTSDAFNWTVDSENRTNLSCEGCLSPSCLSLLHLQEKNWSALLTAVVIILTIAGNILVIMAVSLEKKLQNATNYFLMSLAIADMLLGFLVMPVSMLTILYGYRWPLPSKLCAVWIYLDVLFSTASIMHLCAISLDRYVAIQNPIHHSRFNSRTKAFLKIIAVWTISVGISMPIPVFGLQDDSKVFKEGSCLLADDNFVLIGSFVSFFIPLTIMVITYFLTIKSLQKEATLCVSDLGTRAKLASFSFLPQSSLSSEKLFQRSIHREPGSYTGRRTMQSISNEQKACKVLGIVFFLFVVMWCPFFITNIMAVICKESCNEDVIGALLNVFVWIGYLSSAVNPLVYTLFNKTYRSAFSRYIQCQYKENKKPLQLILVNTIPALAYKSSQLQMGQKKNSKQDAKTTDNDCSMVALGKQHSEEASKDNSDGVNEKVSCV
Gonadotropin-releasing hormone receptor (Homo sapiens), sequence (P30968 whole entry, looked up): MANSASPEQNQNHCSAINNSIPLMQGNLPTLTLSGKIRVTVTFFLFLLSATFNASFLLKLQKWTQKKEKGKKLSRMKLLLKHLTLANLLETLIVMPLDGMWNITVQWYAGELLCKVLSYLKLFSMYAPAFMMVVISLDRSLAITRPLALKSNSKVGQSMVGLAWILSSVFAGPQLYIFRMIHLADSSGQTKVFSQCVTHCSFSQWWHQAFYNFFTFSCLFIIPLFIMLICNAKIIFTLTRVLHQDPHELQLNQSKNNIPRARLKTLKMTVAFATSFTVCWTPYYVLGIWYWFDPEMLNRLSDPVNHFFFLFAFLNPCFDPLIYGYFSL
KiSS-1 receptor (Homo sapiens), sequence (Q969F8 whole entry, looked up): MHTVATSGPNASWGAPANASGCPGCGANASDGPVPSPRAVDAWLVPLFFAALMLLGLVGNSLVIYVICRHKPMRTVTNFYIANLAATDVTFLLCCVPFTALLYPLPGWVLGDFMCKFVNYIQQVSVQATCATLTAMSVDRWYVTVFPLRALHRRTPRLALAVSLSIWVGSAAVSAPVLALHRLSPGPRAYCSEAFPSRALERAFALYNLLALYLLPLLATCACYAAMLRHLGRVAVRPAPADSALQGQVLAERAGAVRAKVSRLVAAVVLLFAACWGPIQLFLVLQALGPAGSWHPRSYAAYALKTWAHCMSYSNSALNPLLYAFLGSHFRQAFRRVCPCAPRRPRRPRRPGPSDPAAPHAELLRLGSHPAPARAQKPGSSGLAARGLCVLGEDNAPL

On to `CC(C)(O)CCCC1=CCC(C=O)CC1` (stereo not drawn), for which the Potency result in assay [1], in [2], in assay [5], in assay [6], in [7] and in assay [8] was “inactive” throughout. Besides, the Potency entry in assay [9], in assay [10], in assay [11], in [12], in assay [13] and in [14] was “inactive” in each case. The Potency result in [15], in [16], in [17] and in assay [18] was “inactive” throughout. Besides, the result in assay [3] and in [4] was inactive.

`CN(C)CCCCl`: the Potency entry in [1], in assay [2], in assay [5], in assay [6], in [7] and in assay [8] was “inactive” throughout. For the same compound, the Potency result in assay [9], in assay [10], in [19], in assay [11], in [12] and in [14] was “inactive” in each case. Also, the Potency entry in assay [15], in [16], in assay [17] and in assay [18] was “inactive” throughout. In addition, the outcome in assay [3] and in assay [4] was inactive.

As to `C=CN1CCCCCC1=O`, the Potency result in assay [1], in assay [2], in assay [5], in [6], in assay [7] and in assay [8] was “inactive” throughout. In addition, the Potency result in assay [9], in assay [10], in [19], in assay [11], in assay [12] and in [13] was “inactive” in each case. In addition, the Potency entry in assay [15], in assay [16], in assay [20], in [17] and in assay [18] was “inactive” throughout. Also, the result in assay [3] and in [4] was inactive.

With `NC(CO)C(=O)NNCc1ccc(O)c(O)c1O` (stereo not drawn), the Potency result in [1], in [2], in assay [5], in [6], in assay [7] and in [8] was “inactive” in each case. Besides, the Potency entry in assay [9], in [10], in [19], in assay [11], in [12] and in assay [13] was “inactive” in each case. Further, the Potency entry in assay [14] and in assay [18] was “inactive” each time. In addition, the result in assay [3] and in assay [4] was inactive.

`Cc1nnc(C(=O)NC(C)(C)c2nc(C(=O)NCc3ccc(F)cc3)c(O)c(=O)n2C)o1`: the Potency result in assay [1], in assay [2], in assay [5], in assay [6], in assay [7] and in [8] was “inactive” throughout. Further, the Potency result in assay [9], in [10], in assay [11], in [12], in [13] and in [15] was “inactive” in each case. Also, the Potency entry in assay [16], in [20] and in assay [18] was “inactive” each time. In addition, the result in assay [3] and in assay [4] was inactive.

As to `O=C(O)c1cn(C2CC2)c2cc(Cl)c(F)cc2c1=O`, in assay [1], the Potency was 13.3 µM (active). The Potency entry in [2], in [5], in assay [6], in [7], in assay [8] and in [9] was “inactive” throughout. In addition, the Potency result in [10], in assay [19], in assay [11], in assay [12], in [13] and in assay [16] was “inactive” in each case. The Potency result in assay [17] is “inactive”. Also, the result in assay [3] and in [4] was inactive.

With `Cc1ccc(C(=O)c2ccc(CC(=O)O)n2C)cc1`, the Potency result in [1], in assay [2], in [5], in [6], in assay [7] and in assay [8] was “inactive” each time. The Potency result in assay [9], in assay [10], in assay [15], in assay [16], in [20] and in assay [17] was “inactive” each time. Also, the Potency entry in assay [18] was “inactive”. In addition, the outcome in assay [3] and in [4] was inactive.

Regarding `C=CCOc1nc(OCC=C)nc(OCC=C)n1`, the Potency entry in assay [1], in assay [2], in [5], in [6], in assay [7] and in assay [8] was “inactive” throughout. Also, the Potency entry in [9], in assay [10], in assay [19], in assay [11], in [12] and in [13] was “inactive” each time. The Potency entry in [15], in assay [16], in assay [20], in assay [17] and in [18] was “inactive” each time. The outcome in [3] and in [4] was inactive.
